Experimental data as given in PubChem BioAssay (NCI).
About 79,000 compounds went through this panel and 15% of them were active in at least one assay; those are over-represented in the sample as a whole. Unmarked numbers belong to inactive results. Calls of active or inactive are those of the source. Cut-off read from the data, not from the text of the source: active = growth inhibition above about 70%; inactive = the rest.

What was measured:
[1] = NCI Yeast Anticancer Drug Screen. Data for the rad50 strain (AID 155);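 note: 0% = growth of vehicle-only cultures of the same strain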; conditions: S. cerevisiae rad50 strain growth inhibition; at 50.0 µM; active compounds read high
How it was run: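 Genetically altered yeast (DNA repair pathway); compound treatment; growth inhibition vs vehicle ctrl.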

[2] = NCI Yeast Anticancer Drug Screen. Data for the mec2-1 strain (AID 157); conditions: S. cerevisiae mec2-1 strain, at 50.0 µM, active compounds read high
How it was run: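 Compounds were applied to mec2-1 yeast cells. Their growth was then compared with that of vehicle-treated cultures to give growth inhibition.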

[3] = NCI Yeast Anticancer Drug Screen. Data for the sgs1 mgt1 strain (AID 161);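 note: 0% = growth of cultures given vehicle only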; conditions: S. cerevisiae sgs1 mgt1 strain, at 50.0 µM, active compounds read high
How it was run: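 Percent growth inhibition was derived by comparing compound-exposed mutant yeast with vehicle-exposed cultures. The strain carries alterations in DNA damage repair.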

[4] = NCI Yeast Anticancer Drug Screen. Data for the cln2 rad14 strain (AID 165);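 note: 0% = growth equal to vehicle treated cultures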; conditions: S. cerevisiae cln2 rad14 strain, at 50.0 µM, active compounds read high
How it was run: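 Strain: cln2 rad14 yeast, altered in cell cycle control and DNA damage repair. Read-out: growth inhibition vs vehicle.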

[5] = NCI Yeast Anticancer Drug Screen. Data for the bub3 strain (AID 167); conditions: S. cerevisiae bub3 mutant strain, at 50.0 µM, active compounds read high
How it was run: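 Yeast carrying a defined mutation is treated with each compound, and growth is compared with that of vehicle-exposed cells to give inhibition.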

[6] = NCI Yeast Anticancer Drug Screen. Data for the mlh1 rad18 strain (AID 175); conditions: S. cerevisiae mlh1 rad18 strain growth inhibition; at 50.0 µM; active compounds read high
How it was run: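 A repair-deficient yeast strain is exposed to test compound, and growth is scored relative to vehicle-treated controls.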

SMILES | growth inhibition [1] | growth inhibition [2] | growth inhibition [3] | growth inhibition [4] | growth inhibition [5] | growth inhibition [6]
COc1ccc(N2C(=O)c3c(C)ccc(C)c3C2=O)cc1 | -23.8% | 6.4% | 19.9% | -0.5% | -3.5% | 5.15%
CC(=O)SCC(C)CCl (configuration not stated) | -12.4% | -47.6% | -30.9% | -3.15% | -17.7% | -25.4%
CC1=NN(c2ccccc2)C(=O)C1=C1SCCCS1 | -14.2% | -25.4% | 10.6% | 16.4% | -4.9% | 1.8%
Cc1cc(N(CCC#N)CCC#N)ccc1/C(N=Nc1cccc(Cl)c1)=N/NC(=O)c1cc(Cl)ccc1O | 21% | 4.9% | 26.8% | 10.3% | 33.6% | -59.4%
O/N=C(/CC(O)(c1ccccc1)c1ccccc1)c1ccccc1 | 22.6% | -6.8% | 7.8% | -15.4% | -17.9% | 27.4%
CCCCCCCCCCCNc1ncnc2[nH]ncc12 | -8.6% | -16.5% | 5.3% | -0.7% | -2.05% | 9.8%
CCCCC(=O)N/N=C/c1c[nH]c2ccc(Br)cc12 | 4.3% | 6.05% | -9.1% | 0.85% | 12.9% | 0.05%
O=C(CCC1CCCCC1)OC1CCCC1 | 12% | -4.45% | -2.7% | -5.1% | -2.3% | 24.3%
CC1(C)C2CCC1(C)C(OC(=O)C1OC(O)C(O)C(O)C1O)C2 (configuration not stated) | -1.3% | 24.9% | 12.8% | -2.75% | 27.6% | 28.9%
Nc1ccc(C(=O)Nc2ccc3c(ccc4ccccc43)c2)cc1 | -5.8% | 2.35% | 13.8% | 1.75% | -12.9% | 2.35%
Nc1cccc(NC(=O)c2cccc(N)c2)c1 | 9.8% | -4.75% | 2.2% | 10.4% | 11.4% | 18.1%
COc1cccc(C2CC(C)(N3CCCC3)Oc3cc4c(cc32)OCO4)c1O (configuration not stated) | 7.5% | 13.9% | 10% | 13.8% | 28.6% | -10.2%
NCCCOCCN1CCN(c2ccccc2)CC1 | -0.75% | -27.2% | 0.75% | -39.5% | 2.95% | 7.25%
COc1ccc(C=Nc2ccc(C(=O)O)cc2)cc1 | 0.5% | 9.35% | 1.45% | -2.25% | 13.9% | -6.25%
Cc1ccnc(-n2c(N)cc(=O)[nH]c2=S)c1 | -7.15% | 1.3% | 10.6% | -17.4% | 27.6% | 5.55%
CC(=O)Nc1ccc([N+](=O)[O-])cc1Cl | 27.6% | 16.9% | 16.8% | -3.15% | 5.1% | 26.4%
CC(O)CNC(=O)CC(C)CC(C)(C)C (configuration not stated) | 45.7% | 19.9% | 24.9% | 13.4% | 25.4% | 34%
COc1ccc(-c2c(C(=O)O)cc(O)c3cc(OC)c(OC)cc23)cc1OC | 6.4% | -2.9% | 5% | 26.4% | 3.3% | -0.75%
CC(C)C(O)(c1ccccc1)C(O)(c1ccccc1)C(C)C (configuration not stated) | 99.5% (active) | 99.6% (active) | 99.5% (active) | 99% (active) | 99.5% (active) | 99.5% (active)
NNS(=O)(=O)c1ccc(N)cc1 | 5.6% | 1.3% | -5.4% | -35% | 18.8% | 5.15%
N#Cc1ccccc1OCCCCCCCCCCOc1ccccc1C#N | -2.8% | -4.15% | -19.6% | 31.4% | -1% | 3.8%

SMILES | growth inhibition [1] | growth inhibition [2] | growth inhibition [3] | growth inhibition [4] | growth inhibition [5] | growth inhibition [6]
CCOC(=O)CCc1c[nH]c2ccccc12 | -12.3% | -17.1% | -9.9% | -9.85% | 0.2% | -3.5%
O=[N+]([O-])C1C=Nc2ccccc2N=C1 | 19.7% | -16.6% | 18.1% | 21.4% | 5% | 19.6%
O=[N+]([O-])c1ccc(N2CCN=N2)cc1 | -24.2% | -14.6% | -15.2% | 2.35% | -14.2% | -6.75%
O=C(CC(c1ccccc1)N1CCCCC1)OCC1CCCO1 (configuration not stated) | -0.85% | -13.7% | -4.1% | -44.5% | -1.85% | 14.3%
CC(=O)NC(Cc1ccc(F)cc1)C(=O)O (configuration not stated) | -1.75% | -7.85% | -18.1% | -19.7% | -27.6% | -17.9%
COc1ccc(N2C(=O)/C(=C/c3ccc(N(CCC#N)CCC#N)cc3C)N=C2c2cc([N+](=O)[O-])ccc2Cl)cc1 | -13.2% | 0.95% | 1.5% | -5.55% | -13.9% | 1.85%
Cc1ccc(OCC(=O)C2CSc3ccc(Cl)cc32)cc1 (configuration not stated) | 67.8% | 33% | 26.4% | 70.6% (active) | 75.7% (active) | 73.5% (active)
CC1CCCNC1C (configuration not stated) | -21% | -24.1% | -11.1% | -29% | -3.25% | 8.25%
O=NN1C2CCCCC2C2CCCCC21 (configuration not stated) | -9% | 20.5% | -14.7% | -5.25% | 26.2% | 3.8%
CC(C)CCCC(C)C1CCC2C3CCC4CC5(C)C(CC4(C)C3CCC12C)C(=O)C5(Cl)Cl (configuration not stated) | 13.2% | -2.7% | -22.4% | 0% | -3.55% | -27.9%
COCC(=O)c1ccccc1-c1ccccc1 | 13.6% | -2.65% | 3.15% | -4.1% | -11.2% | 0.85%
CC(=O)Nc1ccccc1NC1CC(C)N(c2ccccc2)N1C(C)=O (configuration not stated) | -10.9% | -42.4% | -40.4% | -11.5% | -34.4% | 1.05%
NCCc1c(-c2cccnc2)[nH]c2ccccc12 | -14.5% | -9.1% | -2.75% | -25.4% | 7.6% | 1.1%
CN=C/C(C(C)=O)=C(\C)O | 4.1% | -0.05% | -4.85% | 3.6% | 8.5% | 0.65%
N#Cc1c(N)nc(Nc2cccc3ccccc23)c(C#N)c1C#N | 37.7% | 29.7% | 29.1% | 39.9% | 29.4% | 36.8%
Clc1nc(N2CCOCC2)nc(N2CCOCC2)n1 | -9.5% | -21.1% | -3.2% | -32.1% | 7.7% | -5.65%
CSc1ccc(NC(=O)Nc2cccc(C(C)=O)c2)cc1 | 2.15% | 31.2% | 10.3% | -17.1% | 43% | 24.8%
Nc1ccc(S(=O)(=O)N/N=C/c2ccco2)cc1 | 27.1% | -25.1% | 2.8% | 1.6% | -50.5% | -15.1%
COc1ccc2nccc(Cl)c2c1 | 12.2% | 12.3% | 1.6% | -6.55% | 15.2% | 6.45%
CCOC(=O)Nc1nc2ccccc2n1CN1CCOCC1 | -32.1% | -11.9% | -18.9% | -14.9% | -5.35% | -7.8%
Oc1ccc2c(c1)c1ccccc1c1ncccc21 | 46% | 3.4% | 43.6% | 3.7% | 9.35% | 49%
